Tau fluor counter = Counterscreen qHTS for Inhibitors of Tau Fibril Formation, Fluorescence Polarization; tau K18 P301L Alexa594 fluorescence, heparin fibrillization; actives 0.93% (n = 280,000); Potency, µM (doses to about 57.7 µM), without a hit: top-dose activity change, negative = decrease; also: nearly all actives have a fitted effect of over 55% in size
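Human K18 P301L tau (15 uM unlabeled plus 0.24 uM Alexa 594-labeled, final) in 100 mM sodium acetate pH 7 was mixed with compound and 20 uM heparin and incubated 6 hr at 37 C.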
RORgamma inh = qHTS for inhibitors of ROR gamma transcriptional activity; Nuclear receptor ROR-gamma (Mus musculus), P51450; Drosophila S2 Gal4-RORgamma UAS-luciferase reporter, 20 h; Potency, µM (top dose mostly 53.6 µM), for inactives: at the highest dose activity change, negative = inhibition, actives largely listed as inhibitors; actives 5.4% (n = 310,000); AID 2551, 2010; also: nearly all actives have a fitted effect of over 60% in size
Target sequence (P51450 whole entry, looked up, the tested form may be a part): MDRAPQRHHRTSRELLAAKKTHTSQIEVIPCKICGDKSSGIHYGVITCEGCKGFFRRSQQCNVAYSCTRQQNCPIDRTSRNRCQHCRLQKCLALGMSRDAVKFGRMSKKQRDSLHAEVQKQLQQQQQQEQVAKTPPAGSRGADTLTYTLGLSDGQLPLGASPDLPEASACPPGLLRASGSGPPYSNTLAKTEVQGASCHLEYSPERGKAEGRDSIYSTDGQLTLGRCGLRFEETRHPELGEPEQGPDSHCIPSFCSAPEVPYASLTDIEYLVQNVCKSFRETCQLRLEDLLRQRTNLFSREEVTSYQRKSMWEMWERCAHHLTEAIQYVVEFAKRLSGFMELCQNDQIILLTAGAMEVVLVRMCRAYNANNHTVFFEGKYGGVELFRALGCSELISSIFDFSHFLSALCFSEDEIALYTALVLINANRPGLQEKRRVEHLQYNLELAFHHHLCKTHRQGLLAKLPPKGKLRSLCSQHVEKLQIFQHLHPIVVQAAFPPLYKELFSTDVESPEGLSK
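ROR gamma transcriptional activity was tracked as Gal4-UAS luciferase output in stably transfected Drosophila Schneider cells, with compound added 1 hr before 700 uM copper sulfate induction and a 20 hr ambient-temperature incubation.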
Tau ThT inhib = qHTS for Inhibitors of Tau Fibril Formation, Thioflavin T Binding | Potency, µM (top dose mostly 57.4 µM), inactives show at the top dose activity, negative = inhibition, actives largely listed as inhibitors | Microtubule-associated protein tau (Homo sapiens), P10636 | recombinant tau K18 P301L, heparin-induced fibrillization, ThT fluorescence | actives 2.1% (n = 270,000); also: nearly all actives have a fitted effect of over 55% in size
Target sequence (P10636 561-689 P618L limits assumed): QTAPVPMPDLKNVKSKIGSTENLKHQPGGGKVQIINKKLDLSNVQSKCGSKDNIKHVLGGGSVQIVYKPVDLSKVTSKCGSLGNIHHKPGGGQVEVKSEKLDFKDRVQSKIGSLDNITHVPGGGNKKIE
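Fibril formation assay: tau K18 P301L at 15 uM with trace Alexa 594 label, heparin inducer 20 uM, pH 7 sodium acetate buffer, 37 C for 6 hr; endpoint ThT signal.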
Tau FP inhib = qHTS for Inhibitors of Tau Fibril Formation, Fluorescence Polarization | Microtubule-associated protein tau (Homo sapiens), P10636 | AID 1468, 2008 | actives 0.39% (n = 280,000) | K18 P301L tau heparin fibrillization, Alexa594 FP, 6 h | Potency, µM (highest dose often 57.7 µM), for inactives: at the highest dose activity, negative = inhibition, usual class: inhibitors; also: nearly all actives have a fitted effect of over 55% in size
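Steps: dispense K18 P301L tau (15 uM plus 0.24 uM Alexa 594 tracer, final) in pH 7 sodium acetate; add compound; add heparin (20 uM final); incubate 6 hr, 37 C; add ThT (30 uM final); after 1 hr ambient, read FP.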
Gal4-VP16 FLuc = VP16 counterscreen qHTS for inhibitors of ROR gamma transcriptional activity | Potency, µM (series often up to 53.6 µM), inactives show at the top dose activity, negative = inhibition, most hits filed as inhibitors | actives 3.5% (n = 310,000) | AID 2546, 2010 | Drosophila S2 Gal4-VP16 UAS-luciferase, luminescence, 20 h;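 also: Gal4-VP16 expression switched on by copper sulfate through the metallothionein promoter; nearly all actives have a fitted effect of over 50% in size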
Active calls of the source: *; u = inconclusive; x = no result given; [ ] = dose if it differs, or a comment. Hits are enriched below; roughly 7.3% of the tested compounds scored in any of these assays. Calls follow the shape of the dose curve; as a rule, active = well fitted curve in the direction sought with a large enough effect; inconclusive = small, poorly fitted or top-dose-only effect, or another doubt; inactive = no such curve, though single readings can be large; an effect the other way counts as inactive or inconclusive. % is scaled to controls: 0 for no effect and ±100 for the full control effect; potency is read from the fitted curve at half-maximal effect.

SMILES	Tau fluor counter	RORgamma inh	Tau ThT inhib	Tau FP inhib	Gal4-VP16 FLuc
CCCOC(=S)NC(=O)c1sc2ccccc2c1Cl	-16.8%	1.0%	u	3.5%	-8.6%
CCc1ccc(-n2nc3cc(C)c(NC(=O)c4cc(Cl)ccc4OC)cc3n2)cc1	-1.0%	x	1.7%	-1.7%	x
c1ccc2[nH]c(NN=C3CCCCCC3)nc2c1	-22.0%	11.2µM*	u	-9.7%	u
COc1ccc(C(=O)CC(=O)c2ccccc2O)cc1OC	-25.8%	7.08µM*	u	-5.0%	6.4%[10 µM]
CC1=CC(C)(C)Nc2ccc(OC(=O)CN3C(=O)c4ccccc4C3=O)cc21	15.8µM*[quencher]	4.47µM*	u	-1.0%	7.08µM*
S=C(Nc1ccccc1)Nc1ccc2cn[nH]c2c1	u	15.3%	8.91µM*	-12.0%	-12.6%
Cc1onc(-c2ccccc2)c1C(=O)Nc1nnc(-c2ccncc2)s1	0.7%	6.9%	-5.4%	0.0%	1.8%
CCCC(C(=O)NC1=NCCS1)c1ccccc1 (configuration not stated)	-0.1%	11.2µM*	2.1%	3.1%	u
Cc1cc(C)n2nc(SCC(=O)Nc3ccccc3)nc2n1	2.1%	13.9%	-1.1%	-0.5%	9.3%
COc1cccc(NC(=O)CSc2nnc(-c3ccc(C)cc3)o2)c1	-14.4%	u	-10.9%	-14.9%	12.6µM*
O=C(c1ccc(Br)cc1)N1CCC(C(=O)N2CCN(Cc3ccccc3)CC2)CC1	x	3.7%	x	x	6.5%
O=C(NC(=S)N1CCN(c2ccccc2)CC1)c1ccccc1	x	1.41µM*	x	x	1.12µM*
CCCNc1nc2c(c(=O)n(C)c(=O)n2C)n1CCCc1ccccc1	x	u	x	x	-29.0%
Cn1c(O)c(N=NC(=O)c2ccco2)c2ccccc21	-4.9%	u	u	-4.0%	u
COC(=O)C(Cc1ccccc1)NC(=O)c1ccc(C)cc1 (configuration not stated)	-6.1%	13.0%	-4.1%	-7.7%	-11.7%
C/C(=N\NC(=O)c1ccco1)c1cc2ccccc2o1	14.2%	0.4%	u	-1.1%	-9.4%
COc1ccccc1Nc1c2c(nc3ccc(NC(=O)/C=C/c4cccc(OC)c4OC)cc13)CCCC2	u	x	14.1µM*	-3.8%	x
O=C(Nc1cccc2ccccc12)c1cn(-c2ccccc2)nc1-c1cccs1	-29.3%	0.1%	0.7%	u	5.5%
COc1ccc2cc(/C(C)=N/NC(=S)Nc3cc(S(=O)(=O)N4CCOCC4)ccc3N3CCOCC3)ccc2c1	-24.5%	6.31µM*	u	1.7%	8.1%[10 µM]
N#CC1=C(N)OC2=C(C(=O)CC(c3ccccc3)C2)C1c1ccc2c(c1)OCO2 (configuration not stated)	u	u	-16.8%	-9.3%	-11.7%
Cc1cc(OCC(=O)Nc2ccncc2)ccc1Cl	x	u	x	x	11.2µM*
O=C(CSC(=S)N1CCCC1)c1ccccc1	x	10µM*	x	x	u
CCOc1cc(-c2nc(C)c(C(C)=O)n2O)ccc1OCC(=O)Nc1cccc(C)c1	-20.6%	u	u	6.2%	-8.7%
Cc1nc2ccccc2n1CSc1ccccc1	4.3%	14.1µM*	4.8%	10.4%	-29.3%
O=C(CC1SC(=O)N(c2ccccc2)C1=O)Nc1ccc(Cl)cc1 (configuration not stated)	-19.0%	15.8µM*	u	-3.7%	-6.1%
SMILES	Tau fluor counter	RORgamma inh	Tau ThT inhib	Tau FP inhib	Gal4-VP16 FLuc
COc1ccc(CNC(=O)CSc2nn3c(=O)c(C(C)(C)C)nnc3s2)cc1OC	-12.6%	3.55µM*	-12.6%	-1.4%	1.6%
O=C(O)CCCN1C(=O)/C(=C/C=C/c2ccco2)SC1=S	0.6%	3.3%	3.16µM*	u	u
[O-][n+]1onc2c1CCc1c-2nn(-c2ccccc2Cl)[n+]1[O-]	-9.3%	6.31µM*	-8.1%	-7.6%	3.16µM*
CCCN(CCC)CC(O)CN1C(=O)N(CN2C(=O)N(CC(O)CN(CCC)CCC)C(=O)C2(C)C)C(C)(C)C1=O (configuration not stated)	-7.2%	29.7%	-5.4%	-1.2%	-12.3%
O=c1cc(-c2ccc(F)cc2F)[nH]c2ccc(F)cc12	-5.9%[81.3 µM]	38.2%[96.6 µM]	-2.6%[81.4 µM]	0.7%[81.3 µM]	-6.9%[96.6 µM]
COC(=O)C/C=C\[C@@H](C)[C@@H](/C=N\OC[C@@H](O)COCc1ccco1)NS(=O)(=O)c1ccc(C)cc1	-15.3%[11.6 µM]	-5.5%[10 µM]	-15.2%[11.5 µM]	2.7%[11.6 µM]	-8.3%[10 µM]
CN(C)CCCN(Cc1ccccc1)C(=S)NCc1ccccc1	-4.6%	8.2%	-1.9%	-2.5%	3.4%
COC(=O)Cc1ccc(NC(=S)NC2CC2)cc1	-7.7%	-12.1%	-3.8%	u	-16.6%
C/C(=N/NC(=O)c1ccncc1)c1cc2ccc(O)cc2oc1=O	1.5%	12.2%[10 µM]	u	5.7%	-4.2%
COc1cc([N+](=O)[O-])ccc1-c1ccc(/C=N/NC(=O)c2ccccc2O)o1	u	1µM*	1.58µM*	4.4%	3.98µM*
Cc1ccccc1NC(=S)N1CCN(c2ccccc2Cl)CC1	x	7.08µM*	x	x	7.08µM*
CCCCC(CC)Cn1c(O)c(/C=C2\C=NN=C2c2ccccc2)sc1=S (configuration not stated)	-0.3%	19.5%	1.0%	17.8µM*	u
Nc1c(C(=O)c2ccccc2)sc2nsc(SCCN3CCCC3)c12	u	u	15.8µM*	-14.3%	25.9%
COc1ccc(N2CCN(C(=O)Cn3cnc4sc(C)c(S(=O)(=O)N5CCCCC5)c4c3=O)CC2)cc1	u	x	-16.3%	0.3%	x
COc1ccc(/C=N/Nc2nc(C)cc(-c3ccccc3)n2)cc1OC	x	11.2µM*	x	x	u
COc1ccccc1C(=O)NC(=S)Nc1ccc(N2CCCC2)cc1	u	u	u	18.4%	-14.7%
COc1ccc2c(c1)CCc1c-2nc2ccccc2c1N1CCOCC1	-26.9%	0.0%	u	u	u
C/C(=N\Nc1ccc([N+](=O)[O-])cc1)c1ccc(-n2nncc2C)cc1	15.8µM*[quencher]	u	7.08µM*	u	1.9%
COc1ccc(Nc2cc(C)c3cc(NC(=O)c4cc(OC)cc(OC)c4)ccc3n2)cc1	12.6µM*[quencher]	x	11.2µM*	u	x
CCOc1cccc(C(=O)N(Cc2ccc(C(C)C)cc2)C2CCS(=O)(=O)C2)c1 (configuration not stated)	-14.0%	x	-14.2%	6.0%	x
COC(=O)C1=CO[C@@H](C)[C@@H]2CN3CCc4c([nH]c5ccccc45)[C@@H]3C[C@H]12	x	18.1%	x	x	-11.7%
C[C@@H]1[C@H]2CC[C@@H]3[C@@H]4CC=C5C[C@@H](N(C)C)CC[C@]5(C)[C@@H]4CC[C@@]32CN1C	x	-12.0%[16.9 µM]	x	x	1.8%[17 µM]
CC(C)c1cc(C(=O)N/N=C/c2c[nH]c3ccccc23)n[nH]1	-16.3%	-0.1%	x	7.5%	-10.8%
CSc1ccccc1NC(=S)N/N=C/c1cccn1Cc1cccc(C)c1	u	0.891µM*	-13.0%	11.3%	5.01µM*
NC(C(=O)N[C@@H]1C(=O)N2C(C(=O)O)=C(Cl)CS[C@H]12)c1ccccc1 (some centres not stated)	-14.7%	x	28.2µM*	u	x
